Source: PubChem (National Center for Advancing Translational Sciences (NCATS))
Compounds with a hit are over-represented: about 17% of the library has one in this group of screens.
TDP1 cell noCPT: qHTS for Inhibitors of human tyrosyl-DNA phosphodiesterase 1 (TDP1): qHTS in cells in absence of CPT; DT40 Tdp1-/- hTDP1 cells, no CPT, ATP luminescence, 48 h; Potency, µM (highest dose often 46.2 µM), for the others: top-dose activity change, negative = growth inhibition, actives largely listed as inhibitors; 420,000 compounds, 15% hits; further: on the % scale 0 is the no-effect control and ±100 the full control effect; nearly all actives have a fitted effect of over 55% in size
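Seeded 400 DT40-hTDP1 cells/well (vehicle DMSO, no 20 nM CPT); pinned compounds; ≥48 hr at 37 °C; CellTiter-Glo luminescence as viability measure.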
HepG2 viability: kills HepG2 cells in TGF-b inhibitor counter-screen; 410,000 compounds, 0.76% hits; Potency, µM (top dose mostly 46.1 µM), for inactives: at the highest dose activity change, negative = cytotoxicity, hits mostly cytotoxic; HepG2 CAGA-GFP viability, ATP luminescence, 18 h
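HepG2 CAGA-GFP cells (1000/well, DMEM with 1% FBS) received compound, then TGF-beta at 500 pg/mL final, and were incubated 18 hours at 37 degrees C. Viability was read by CellTiter-Glo luminescence. Media-only wells were set as complete cell-killing and DMSO as no toxicity.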
HT1080 IDH1KD tx: toxicity to HT-1080 IDH1 knockdown cells (counter line); HT-1080 IDH1 knockdown viability, ATP luminescence, 48 h; Potency, µM (highest dose often 46.1 µM), inactives show at the top dose activity, negative = toxicity, most hits filed as cytotoxic; 360,000 compounds, 2% hits;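 further: 0% = DMSO wells and -100% = cell-free medium wells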
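Knockdown cells (IDH1KD HT-1080) received compounds 2 h after plating at 750 cells/well and were kept 48 h at 37 °C in 5% FBS RPMI. A CellTiter-Glo luminescence read gave % activity for curve fitting.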
TGFb inhibitor: inhibitors of TGF-b signaling; HepG2 CAGA-GFP TGF-b/SMAD3 reporter, GFP fluorescence, 18 h; TGF-beta stimulated, 500 pg/mL final; Potency, µM (doses to about 46.1 µM), for inactives: top-dose activity, negative = inhibition, actives largely listed as inhibitors; 410,000 compounds, 1.2% hits; AID 588855; further: on the % scale 0 is the no-effect control and ±100 the full control effect; nearly all actives have a fitted effect of over 65% in size
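TGF-beta reporter screen: HEPG2 CAGA-GFP, 1% FBS, 500 pg/mL TGF-beta final, 18 h; per-cell GFP summed per well; curves fitted and categorized by class.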
HT1080-NT tox: kills 2HG-producing HT-1080-NT fibrosarcoma cells; HT-1080-NT fibrosarcoma viability, CellTiter-Glo ATP luminescence, 48 h; Potency, µM (top dose mostly 46.1 µM), inactives show at the top dose activity, negative = less viability, most hits filed as cytotoxic; 360,000 compounds, 1.6% hits; AID 686970;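 further: NT is the 2HG producing partner of a matched IDH1 knockdown line; 0% = DMSO-treated cells and -100% = media-only wells without cells; nearly all actives have a fitted effect of over 55% in size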
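HT-1080-NT; 750 cells/well; 5% FBS RPMI; 48 h compound, 37 degrees C; CellTiter-Glo luminescence; curve fitting and curve-class assignment.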
TDP1 cell CPT: growth inhibition of DT40 Tdp1-/-;hTDP1 cells with camptothecin (screen for TDP1 inhibitors). chicken DT40 Tdp1-/-;hTDP1 cells + 20 nM CPT, ATP luminescence, 48 h. Potency, µM (top dose mostly 46.2 µM), for the others: at the highest dose activity change, negative = growth inhibition, most hits filed as inhibitors. 420,000 compounds, 12% hits; further: on the % scale 0 is the no-effect control and ±100 the full control effect; nearly all actives have a fitted effect of over 55% in size
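Cell growth measured by CellTiter-Glo luminescence after a minimum 48 h, 37 C compound exposure with 20 nM CPT in Tdp1-knockout DT40 cells stably expressing hTDP1, seeded 400/well; qHTS titration format.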
The depositor's hits bear a star; ? = inconclusive; · = no result given. The call rests on the fitted dose curve; in most records, active means well fitted curve in the direction sought with a large enough effect; inconclusive means small, poorly fitted or top-dose-only effect, or another doubt; inactive means no such curve, though single readings can be large; an effect the other way counts as inactive or inconclusive. Potency means the concentration at half of the fitted maximal effect.

SMILES	TDP1 cell noCPT	HepG2 viability	HT1080 IDH1KD tx	TGFb inhibitor	HT1080-NT tox	TDP1 cell CPT
CCc1ccc(CNc2ncnc3onc(-c4ccc(Cl)cc4)c23)cc1	16µM*	-5%	·	-7%	·	-17%
OC(CN1CCOCC1)c1ccccc1 (stereo not drawn)	6%	-32%	·	-3%	·	15%
Cc1ccc(C(=O)CSc2nc3cc(C(=O)NC4CCCC4)ccc3c(=O)n2CC2CCCO2)cc1 (stereo not drawn)	-16%	0%	·	-16%	·	-6%
COC(=O)c1ccccc1NC(=O)c1nc(-c2ccc(Cl)cc2)n2c1CCCCC2	?	2%	·	7%	·	-16%
CCN1C(=O)[C@@H]2[C@@H](c3ccc(-c4ccc5c(c4)OCO5)c(OC)c3)N3CCCC[C@@]3(C(=O)OC)[C@@H]2C1=O	?	-11%	-2%	1%	5%	?
CS(=O)(=O)c1ncc(Cl)c(C(=O)Nc2ccc(OC(F)F)cc2)n1	1.2µM*	-96%	13µM*	?	?	0.82µM*
Cc1ccc(S(=O)(=O)N2CCN(c3nc(-c4cccs4)nc4cccnc34)CC2)cc1	?	4%	·	7%	·	10µM*
COc1cc(CCC(=O)NCc2ccc3c(c2)OCO3)cc(OC)c1OC	-22%	2%	8%	1%	7%	1%
CCOc1ccc(C(=O)Nc2cccc(-c3ccc(N4CCOCC4)nn3)c2)cc1OCC	10µM*	7%	4%	13%	5%	?
COc1ccnc(N2CCN(c3ccc(Cl)cc3)CC2)c1C#N	?	0%	9%	-1%	9%	-20%
COCCn1c(C)cc(C(=O)COc2cccnc2[N+](=O)[O-])c1C	-6%	1%	1%	2%	8%	?
CC(=O)NN1C(=O)/C(=C2/Sc3ccc(Cl)cc3N2C)SC1=S	-1%	1%	-16%	1%	-8%	-1%
COCCN(C(=O)COC(=O)CCC(=O)c1ccc(Cl)cc1)c1c(N)n(Cc2ccccc2)c(=O)[nH]c1=O	-21%	23%	4%	-4%	1%	-9%
CCn1cc2nc(SCc3ccc(C)cc3)n(CCc3ccccc3)c(=O)c2n1	?	2%	·	-4%	·	?
COc1ccccc1CC(Cc1nc2ccccc2[nH]1)c1nc2ccccc2[nH]1 (stereo not drawn)	30µM*	-6%	?	-29%	-5%	?
COc1cccc(C(=O)Nc2cccc(-c3ccc(N4CCOCC4)nn3)c2)c1OC	23µM*	-18%	?	-2%	-21%	?
CC1CC(C)CN(C(=O)COC(=O)c2nn(C)c(=O)c3ccccc23)C1 (stereo not drawn)	-10%	39%	8%	14%	-4%	-2%
O=C(CCn1c(=O)[nH]c2ccccc21)NCC1Cc2cc(Cl)cc(-c3ccncc3)c2O1 (stereo not drawn)	-27%	·	·	·	·	4%
Cc1ccc(OCc2nc(-c3ccc(C(=O)NCCc4ccc(S(N)(=O)=O)cc4)cc3)oc2C)cc1	23µM*	-44%	·	-8%	·	15µM*
Nc1nccc(SCc2ccccc2)n1	10%	1%	2%	-2%	2%	8%
FC(F)(F)c1ccc(NC(=S)NCc2ccccc2)cc1	?	-46%	?	?	?	15µM*
c1ccc(Nc2nc(NCCN3CCOCC3)nc(Nc3ccccc3)n2)cc1	?	-42%	?	43%	?	?
COc1ccc(CCNC(=O)c2noc(C)c2[N+](=O)[O-])cc1OC	-10%	-2%	17%	-4%	9%	3%
O=C(c1cnc(N2CCCCC2)c2ccccc12)N1CCN(c2ccc(F)cc2)CC1	16µM*	-26%	·	?	·	23µM*
CCOC(=O)N1CCN(C(=O)c2ccc(Oc3ccc([N+](=O)[O-])cc3)cc2)CC1	23µM*	0%	-18%	-24%	-1%	16µM*
SMILES	TDP1 cell noCPT	HepG2 viability	HT1080 IDH1KD tx	TGFb inhibitor	HT1080-NT tox	TDP1 cell CPT
O=[N+]([O-])/C(C(Cl)=C(Cl)Cl)=C(/NC1CC1)Sc1ccccc1	23µM*	-8%	6%	11%	5%	?
Cc1ccc(-c2nn(-c3ccccc3)cc2/C=C/C(=O)OCC(=O)NC2CC2)o1	?	-22%	-15%	-2%	1%	21µM*
CCOC(=O)C[n+]1cccc(Br)c1	-3%	-3%	·	-6%	·	-7%
Cc1cc(OC(C)C(=O)NCCCN2CCOCC2)ccc1Cl (stereo not drawn)	-19%	6%	-3%	14%	-1%	-1%
CC(C)(C)c1ccc(C(=O)NCc2nnc(SCC(=O)NC3CCCCC3)o2)cc1	21µM*	8%	7%	-3%	8%	8.2µM*
O=C(CCNC(=O)N1CC(=O)Nc2ccccc21)NCc1ccccc1	-2%	3%	5%	0%	0%	3%
O=C(/C=C/c1ccco1)Nc1ccccn1	3.3µM*	-52%	?	-10%	?	3.3µM*
Cc1cnc(NC(=O)Nc2ccccc2)c(C)n1	12%	10%	23%	16%	23%	0%
CCCCCc1cc(=O)oc2c(C(CCN3CCCCC3)c3cc(OC)c(OC)c(OC)c3)c(OC)cc(OC)c12 (stereo not drawn)	?	13µM*	?	16µM*	21µM*	?
O=C(NCc1ccccc1Cl)C1CCCN(c2nc3ccccc3n3cccc23)C1 (stereo not drawn)	21µM*	-18%	·	-20%	·	18µM*
COc1ccc(NC(=O)c2ccc(-c3nc(COc4ccccc4)c(C)o3)cc2)cc1	-12%	1%	·	0%	·	-7%
c1ccc(SCc2cn(C[C@H]3CC[C@@H]([C@@H]4CC[C@H](Cn5cc(CSc6ccccc6)nn5)O4)O3)nn2)cc1	16µM*	-17%	-6%	?	-5%	?
